FEN1 inh = inhibitors of human flap endonuclease 1 | P39748 | Recombinant FEN1 flap cleavage, fluorescence, 15 min | Potency, µM (titrated, usually from 114 µM), most hits filed as inhibitors | 390,000 tested, 0.35% active; also: nearly all actives have a fitted effect of over 65% in size
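Steps: FEN1 (10 nM) dispensed; compound added by pin tool; 15 min at room temperature; substrate added to 50 nM final; reads at 0 min and 15 min; data normalized and fitted (four-parameter Hill).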
POLI inh = blocks human DNA polymerase iota activity; 390,000 tested, 1% active; Pol iota fluorescent replication assay, 10 min; Potency, µM (top dose mostly 115 µM), actives largely listed as inhibitors
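Fluorescent replication assay read twice, at 0 min and 10 min after adding 50 nM (final) substrate. Enzyme (10 nM) and compounds were first incubated 15 min at room temperature; enzyme-free buffer wells were negative controls.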
POLB inh = inhibitors of human DNA polymerase beta; Pol beta primer extension/strand displacement, fluorescence kinetic; Potency, µM (highest dose often 114 µM), hits mostly inhibitors; P06746; 340,000 tested, 1.3% active
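Curves were derived by four-parameter Hill fits of normalized qHTS data. The kinetic fluorescent primer-extension read was taken at 0 and 10 min after 50 nM substrate, following a 15 min room-temperature preincubation of 10 nM enzyme with compounds.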
Pol eta inh = DNA polymerase eta (human) inhibition; Potency, µM (doses to about 114 µM), usual class: inhibitors; 390,000 tested, 1.2% active; recombinant Pol eta, fluorescent DNA replication assay
Target sequence (Q9Y253 whole entry, looked up): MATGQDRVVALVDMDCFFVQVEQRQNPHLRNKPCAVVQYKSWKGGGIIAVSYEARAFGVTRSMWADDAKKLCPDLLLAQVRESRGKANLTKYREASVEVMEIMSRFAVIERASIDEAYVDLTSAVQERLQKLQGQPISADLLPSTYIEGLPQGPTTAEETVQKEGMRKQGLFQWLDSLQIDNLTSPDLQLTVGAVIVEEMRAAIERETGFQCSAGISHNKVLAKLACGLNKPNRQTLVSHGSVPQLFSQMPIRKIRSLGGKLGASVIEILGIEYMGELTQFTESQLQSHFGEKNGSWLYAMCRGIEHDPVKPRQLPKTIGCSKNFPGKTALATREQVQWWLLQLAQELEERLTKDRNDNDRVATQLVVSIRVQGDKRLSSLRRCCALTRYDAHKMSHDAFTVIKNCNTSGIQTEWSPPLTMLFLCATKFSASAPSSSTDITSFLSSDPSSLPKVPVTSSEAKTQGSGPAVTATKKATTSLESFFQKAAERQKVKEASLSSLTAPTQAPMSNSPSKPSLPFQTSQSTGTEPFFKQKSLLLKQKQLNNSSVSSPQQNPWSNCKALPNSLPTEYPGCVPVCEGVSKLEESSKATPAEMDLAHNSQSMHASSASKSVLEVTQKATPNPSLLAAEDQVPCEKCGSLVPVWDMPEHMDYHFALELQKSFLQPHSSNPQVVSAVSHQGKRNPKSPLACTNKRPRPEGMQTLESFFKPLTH
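Fluorescent replication assay: 50 nM final substrate added after a 15 min room-temperature compound preincubation with 10 nM enzyme. Signal taken at 0 min and again at 10 min.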
Pol kappa inh = DNA polymerase kappa (human) inhibition. Q9UBT6. purified Pol kappa, fluorescent DNA synthesis assay, 10 min. Potency, µM (top dose mostly 107 µM), actives largely listed as inhibitors. 400,000 tested, 0.53% active
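10 nM Pol kappa preincubated 15 min at room temperature with compounds, then reaction started with substrate at 50 nM final. Fluorescence read kinetically at 0 and 10 min; buffer-only wells served as negative control.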
WRN helicase inh = inhibitors of human WRN helicase; Q14191; WRN helicase unwinding, fluorescent forked duplex, kinetic; Potency, µM (series often up to 114 µM), usual class: inhibitors; 360,000 tested, 0.46% active; AID 651768; also: nearly all actives have a fitted effect of over 55% in size
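Kinetic red-fluorescence monitoring (525/598 nm) tracks WRN helicase activity after 100 nM fluorophore-quencher forked duplex and 2 mM ATP are added to 20 nM enzyme pretreated 15 min at room temperature with compound.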
Each line names hits and unclear results; the compound was inactive in the other large screens; ! = a repeat was not active. This is a sample that favours compounds with a hit; in the whole collection about 2.4% have one here. Calls follow the shape of the dose curve; as a rule, active = well fitted curve in the direction sought with a large enough effect; inconclusive = small, poorly fitted or top-dose-only effect, or another doubt; inactive = no such curve, though single readings can be large; an effect the other way counts as inactive or inconclusive.

O=C(CSc1ncc(-c2ccccc2)nn1)NCc1ccco1	POLI inh inconclusive, POLB inh 28µM
CCCCNC(=O)COC(=O)c1cc(C)nc2ccccc12	none
O=C(N/N=C/C(Br)=C\c1ccccc1)c1n[nH]c2c1CCC2	POLI inh 25µM
CCCc1ccc(OCc2ccc(C(=O)Nc3ccccc3C(=O)OC)o2)cc1	POLB inh inconclusive (no result: WRN helicase inh)
O=[N+]([O-])c1ccc(-c2cc(-c3ccc(Cl)cc3)n[nH]2)cc1	POLB inh inconclusive, Pol eta inh inconclusive, WRN helicase inh 100µM
COc1ccc(CNC(=O)C2Cc3ccccc3CN2C(=O)c2ccco2)cc1 (configuration not stated)	POLB inh inconclusive
COc1ccc(Cn2c(C(=O)O)c(CNC3CCC(C)CC3)c3ccc(C)cc32)cc1 (configuration not stated)	none (no result: WRN helicase inh)
CCOc1ccc(NC(=O)CSc2nnc3scc(-c4ccccc4)n23)cc1	none (no result: Pol eta inh, WRN helicase inh)
O=c1c(Cl)c(Cl)cnn1Cc1nnc(-c2ccc(Cl)cc2)o1	POLI inh 40µM, POLB inh 40µM, Pol eta inh 50µM
CCc1sc(C(=O)NCCc2ccc(S(N)(=O)=O)cc2)cc1Br	POLI inh 89.1µM
O=C(NCCCCCCNC(=O)ON=C1CCCCC1)ON=C1CCCCC1	none (no result: FEN1 inh, POLI inh, POLB inh, Pol eta inh, WRN helicase inh)
CCc1ccc(-n2nc(CO)c(C(=O)NCCCCc3ccccc3)n2)cc1	none (no result: WRN helicase inh)
COCCNC(=O)c1cc(Sc2nnc(C)s2)nc2ccccc12	none (no result: FEN1 inh, POLI inh, Pol eta inh, Pol kappa inh, WRN helicase inh)
Cc1ccc2c(c1)Oc1ccc(NC(=O)CCl)cc1C(=O)N2	Pol eta inh 79µM
COc1ccccc1NC(C)=O	POLI inh inconclusive
Cc1nn2c(=O)cc(COc3ccc(/C=C(\C#N)C(=O)Nc4ccccc4)cc3Cl)nc2s1	POLI inh inconclusive, POLB inh inconclusive (no result: WRN helicase inh)
COc1ccc(N2CCN(C(=O)COc3ccc4ccccc4c3)CC2)cc1	none
C=C1C=C(C(F)F)n2ncc(C(=O)Nc3ccc(Br)cc3C(F)(F)F)c2N1	none (no result: POLB inh, Pol eta inh, WRN helicase inh)
O=C(COc1ccc(S(=O)(=O)N2CCCC2)cc1)NCc1ccco1	POLI inh inconclusive, POLB inh inconclusive, Pol eta inh inconclusive
Cc1cc(C)c(S(=O)(=O)Nc2cc(SCC(=O)O)c(O)c3ccccc23)cc1C	POLI inh 20µM, Pol eta inh 35µM, WRN helicase inh 22µM
O=C(COc1ccccc1[N+](=O)[O-])OCC(=O)c1ccc(Br)s1	Pol eta inh 79µM (no result: POLB inh)
O=C(COc1ccccc1/C=C1\SC(=O)NC1=O)Nc1ccccc1	POLI inh inconclusive, Pol eta inh 18µM, WRN helicase inh inconclusive
COc1cc(N(C)C)ccc1/C=C/c1ccnc2ccccc12	none (no result: POLB inh, Pol eta inh, WRN helicase inh)
COc1ccccc1C(C)NCC(=O)c1c(C)[nH]c2ccccc12 (configuration not stated)	none (no result: POLB inh, Pol eta inh, WRN helicase inh)
O=C(Nc1c(C(=O)N2CCN(c3ccccc3)CC2)oc2ccccc12)c1ccco1	none (no result: WRN helicase inh)
CCNc1nc(C#N)nc(Nc2ccccc2)n1	none (no result: POLB inh, Pol eta inh, WRN helicase inh)
Nc1nc(=S)[nH]c2n[nH]nc12	POLI inh 40µM (no result: POLB inh, Pol eta inh, WRN helicase inh)
Cc1ccc(-n2nc(-c3ccco3)cc2C(=O)O)cc1	POLI inh 18µM, POLB inh inconclusive, Pol eta inh 14µM, Pol kappa inh inconclusive, WRN helicase inh 45µM
CCCCOc1ccc(Nc2cc(Cl)ccc2C(=O)O)cn1	POLB inh 40µM
COc1cc(OC)cc(C(=O)N2CCN(C(=O)COc3ccc4ccccc4c3)CC2)c1	POLI inh 70.8µM
Cc1n[nH]c(C)c1Sc1ccccc1[N+](=O)[O-]	none
CN1C/C(=C/c2ccccc2[N+](=O)[O-])C(=O)/C(=C\c2ccccc2[N+](=O)[O-])C1	FEN1 inh inconclusive, POLI inh 89.1µM, Pol eta inh inconclusive, Pol kappa inh inconclusive (no result: POLB inh)
NS(=O)(=O)c1cccc(NC(=O)c2ccc3nc[nH]c3c2)c1	POLI inh inconclusive, POLB inh 50.1µM, Pol eta inh 79.4µM, Pol kappa inh inconclusive, WRN helicase inh inconclusive
Cc1ccccc1CNC(=O)C1CCCN(c2nnc(C)c3c(C)n(-c4ccccc4)nc23)C1 (configuration not stated)	FEN1 inh inconclusive, POLB inh inconclusive, Pol eta inh inconclusive
Cc1nc(N=Nc2cc(S(=O)(=O)O)ccc2S(=O)(=O)O)c(COP(=O)(O)O)c(C=O)c1O	Pol kappa inh 2µM (no result: FEN1 inh, POLI inh, POLB inh, Pol eta inh, WRN helicase inh)
COc1ccc(NC(=O)C2=CC(c3cccs3)=NS(=O)(=O)N2C)cc1	POLB inh 31.6µM!
O=C1NC(c2ccccc2Br)=N/C1=C\c1ccco1	POLI inh inconclusive, POLB inh inconclusive, Pol kappa inh 79µM
Cn1c(CCNC(=O)C(C)(C)C)nc2ccccc21	Pol eta inh 25µM
CCN1CCN(c2csc3ccc(C)cc3c2=O)CC1	none (no result: WRN helicase inh)
CCOC(=O)c1c(N)sc(=S)c2c1CCC2	POLI inh inconclusive, POLB inh 8.9µM, Pol eta inh inconclusive
O=C1/C(=C/c2cccnc2)CCC/C1=C\c1cccnc1	POLI inh 45µM, Pol eta inh 22µM
O=C(Nc1cccc(-c2cscn2)c1)C1CCN(Cc2ccc(CO)o2)CC1	POLI inh 50.1µM, Pol kappa inh inconclusive
COc1ccccc1NS(=O)(=O)c1cc(NC(=O)c2ccc(NC(C)=O)cc2)ccc1N1CCOCC1	none (no result: POLB inh)
COc1ccccc1OCC(=O)Nc1sc2c(c1C(N)=O)CCC2	POLI inh inconclusive, Pol eta inh inconclusive, Pol kappa inh inconclusive (no result: POLB inh)
Cc1cccc2c1-c1sc(C(=O)NCCc3ccc(Cl)cc3)cc1CO2	POLI inh inconclusive, POLB inh 8.91µM (no result: WRN helicase inh)
CCOC(=O)c1ccc2c(c1)C1C=CCC1C(C(=O)OCC)N2 (configuration not stated)	FEN1 inh inconclusive, POLI inh inconclusive, POLB inh inconclusive, Pol eta inh inconclusive
CCN(CC)c1ccc(/C=C/C(=O)c2ccc(Br)cc2)cc1	FEN1 inh inconclusive, POLI inh inconclusive, POLB inh inconclusive, Pol eta inh inconclusive, WRN helicase inh 22.4µM
O=C(CSc1oc(-c2ccco2)nc1S(=O)(=O)c1ccc(Br)cc1)c1ccc(Cl)cc1	POLI inh 89µM, Pol kappa inh inconclusive (no result: WRN helicase inh)
Cn1c2ccccc2c2cc(/C=N/NC(=O)c3ccc(N)cc3)ccc21	POLI inh inconclusive, POLB inh 10µM, Pol eta inh inconclusive, Pol kappa inh inconclusive
CCN(CC)C(=O)CSC1=N/C(=C/c2ccco2)C(=O)N1c1ccc(OC)c(Cl)c1	POLB inh inconclusive, Pol eta inh inconclusive
C/C=C/c1ccc(OCc2cc(=O)n3cc(C)ccc3n2)c(OC)c1	POLI inh inconclusive, POLB inh 35.5µM
Cc1cccc(-n2c3nc(=O)[nH]c(=O)c-3cc3ccc(Cl)cc32)c1C	none (no result: WRN helicase inh)
Cc1cccc(-c2nc(SCC(=O)NCC3CCCO3)c3c(=O)n(C)c(=O)n(C)c3n2)c1 (configuration not stated)	none (no result: WRN helicase inh)

Screening data as filed in PubChem.
